# According to PubChem BioAssay (NCATS):
# Several values for one entry are separate records, joined by “and”; a condition that tells them apart may be missing. Identical values can stand only once. A number with no mark means an inactive call. Records with an inconclusive call do not appear. Where a call stands in place of a potency, no number is given. More than one record can exist for a structure, and the calls need not agree. Activity calls are given as the source filed them. Unless noted, calls come from the whole dose curve; as a rule, active = well fitted curve in the direction sought with a large enough effect; inconclusive = small, poorly fitted or top-dose-only effect, or another doubt; inactive = no such curve, though single readings can be large; an effect the other way counts as inactive or inconclusive.
# What was measured:
# [1] = Stat Signaling Pathway (AID 446; active = well fitted curve in either direction with a large enough effect, not every such curve was filed as active;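 note: ME-180 cervical cancer cells given 40 pM IL-6 alongside compound; SIE-controlled beta-lactamase reporter measured as 460/530 nm FRET emission ratio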); conditions: ME-180 (cervical carcinoma) SIE beta-lactamase reporter, IL-6 stimulated, 5 h; at 38 µM (top of the series) unless noted
# Procedure, shortened: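 Normalization used AC90 stimulation (300 pM IL-6) and AC90 inhibition (125 nM pan-JAK inhibitor at 40 pM IL-6). The underlying signal is SIE-driven beta-lactamase in ME-180 cells after 5 h IL-6 exposure with compound.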
# [2] = target: Glucocorticoid receptor (Homo sapiens) (UniProt P04150); experiment: GR-GFP Redistribution (AID 450;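 active = compounds whose dose series gives a full or clear partial fitted curve of increased nuclear translocation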; note: potency is the fitted concentration of half-maximal effect); conditions: U2OS GR-GFP nuclear translocation, laser cytometry, 2 h
# [3] = target: Glucocorticoid receptor (Homo sapiens) (UniProt P04150); experiment: GR-EFC Redistribution (AID 451; calls by dose curve; note: potency is the fitted concentration of half-maximal effect); conditions: CHO-K1 GR-EFC translocation, beta-gal luminescence, 2 h
# Procedure, shortened: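 Translocation of GR-ED fusion to nuclear EA restores b-gal, read by luminescence after 1 h room-temperature detection. Engineered CHO-K1 biosensor cells, 1,000/well, exposed 2 h at 37 C to titrations up to 46 uM final.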
# [4] = target: Mitogen-activated protein kinase 10 (Mus musculus) (UniProt Q61831); experiment: JNK3 AlphaScreen Assay (AID 530; active = well fitted curve in either direction with a large enough effect, not every such curve was filed as active;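 note: kinase came from lysate of stimulated human HepG2 cells; signal reports phosphorylation of biotinylated GST-cJun 1-79 at Ser73 with 10 µM ATP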)
# Procedure, shortened: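 qHTS titrations with 15 min compound pre-incubation before adding ATP (10 uM final). Read-out: AlphaScreen of Ser73-phosphorylated biotin-GST-cJun using HepG2 lysate JNK3 activated by IL-1β and TNFα.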
# [5] = target: 3',5'-cyclic-AMP phosphodiesterase 4B (Homo sapiens) (UniProt Q07343); experiment: qHTS Assay for Inhibitors of PDE-IV (AID 607; active = well fitted activation curve with a large enough effect in the main read-out, with a control signal flat, not every such curve was filed as active; note: potency is the fitted concentration of half-maximal effect)
# Procedure, shortened: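 HEK293 ACTOne cells with CNG channel (1000/well), endogenous PDE4; membrane potential dye, compounds up to 22.9 uM final. Fluorescence Ex 535/Em 590; RO 20-1724 (100 uM final) as reference.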
# [6] = Cell Viability - N2a (AID 540); conditions: N2a mouse neuroblastoma cell viability; activity change, negative = cytotoxicity: at 92.2 µM (top of the series);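 note: cells exposed to compound for 40 h at 37 °C; nearly all actives have a fitted effect of over 45% in size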
# Procedure, shortened: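 Cytotoxicity was scored as loss of cellular ATP in N2a cells, a mouse neuroblastoma line. Compounds are applied in a qHTS concentration series for 40 hr at 37 °C.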
# [7] = Cell Viability - NIH 3T3 (AID 541); conditions: NIH 3T3 cell viability, qHTS;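 note: cells exposed to compound for 40 hours; nearly all actives have a fitted effect of over 25% in size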
# Procedure, shortened: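 Cells seeded at 1000/well, rested 5 hr at 37 °C, then dosed and incubated 40 hr at 37 °C. CellTiter-Glo added, 20 min room temperature, luminescence read. AC50 by Hill fit.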
# [8] = Cell Viability - HUV-EC-C (AID 542);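 note: cells exposed to compound for 40 hours; nearly all actives have a fitted effect of over 35% in size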
# Procedure, shortened: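 Cells were seeded at 1000 per well and incubated 5 hr at 37 °C before compound addition. After 40 hr at 37 °C, CellTiter-Glo reagent was added for 20 min and luminescence read. AC50 values came from Hill-equation modelling.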
# [9] = Cell Viability - H-4-II-E (AID 543);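 note: cells exposed to compound for 40 hours; nearly all actives have a fitted effect of over 35% in size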
# Procedure, shortened: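 Cells seeded at 1500 per well and rested 5 hr; compounds added; 40 hr incubation at 37 °C; CellTiter-Glo added, 20 min at room temperature; luminescence read. Hill-equation fits gave AC50.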
# [10] = Cell Viability - SH-SY5Y (AID 544);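 note: cells exposed to compound for 40 hours; nearly all actives have a fitted effect of over 55% in size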; note: potency is the fitted concentration of half-maximal effect
# Procedure, shortened: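 Cells were plated at 1500 per well and allowed 5 hr at 37 °C. Compounds were added across a concentration range and incubated 40 hr at 37 °C. CellTiter-Glo was added for 20 min at room temperature before luminescence reading.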
# [11] = Cell Viability - Mesenchymal (AID 546);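 note: cells exposed to compound for 40 hours before reading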
# Procedure, shortened: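 CellTiter-Glo luminescence (intracellular ATP, 20 min room temperature) after 40 hr compound exposure at 37 °C of 1000 glomerulus-derived human kidney mesenchymal cells/well; AC50 values obtained by fitting qHTS concentration-response data to the Hill equation.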
# [12] = Cellular Toxicity (caspase-3) HepG2 (AID 654);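 note: cells exposed to compound for 16 hours before reading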
# Procedure, shortened: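 Caspase 3/7 activation in HepG2 is measured as rising luminescence after a 16 hr treatment at 37 °C. Values are scaled between DMSO basal and 100 uM tamoxifen, and AC50 is fitted with the Hill equation.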
# [13] = Cellular Toxicity (caspase-3) Jurkat (AID 655);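 note: cells exposed to compound for 16 h at 37 °C before reading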
# Procedure, shortened: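 5000 Jurkat cells/well; compound 16 hr, 37 °C; Caspase-Glo 3/7 added, 20 min RT; luminescence read. Norm: DMSO = 0%, tamoxifen 100 uM = 100%. AC50, Hill model.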
# [14] = Cellular Toxicity (caspase-3) HUV-EC-C (AID 656)
# Procedure, shortened: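 qHTS; HUV-EC-C, 1000 cells/well; 5 hr settle, 16 hr cmpd, 37°C; Caspase-Glo 3/7, 20 min RT; luminescence. Norm: DMSO = 0%, tamoxifen 100 uM = 100%. Hill-fit AC50.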
# [15] = Cellular Toxicity (caspase-3) SHSY5Y (AID 657);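 note: cells exposed to compound for 16 hours at 37 °C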
# Procedure, shortened: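 qHTS, SH-SY5Y, 1500 cells/well, 5 h pre-incubation 37 °C; compound 16 h 37 °C; Caspase-Glo 3/7 1 h RT; luminescence. Norm.: DMSO = 0, 10 uM staurosporine = 100%. Hill fit → AC50.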
# [16] = Cellular Toxicity (caspase-3) BJ (AID 658); conditions: Potency: caspase-3 activation;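 note: cells exposed to compound for 16 hours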
# Procedure, shortened: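 Caspase-Glo 3/7 luminescence, read 1 hr after reagent at room temperature, in normal BJ fibroblasts exposed 16 hours at 37 °C. AC50 values from Hill-equation concentration-response, scaled between DMSO basal and 10 uM staurosporine as 100%.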
# [17] = Cellular Toxicity (caspase-3) MRC-5 (AID 659); conditions: Potency: caspase-3 activation
# Procedure, shortened: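 Luminescent Caspase-Glo 3/7 read-out (1 h, room temperature) after a 16 h, 37 °C compound exposure of MRC-5 lung fibroblasts at 1500 cells/well. Concentration-response AC50 from Hill equation; 0% DMSO, 100% 10 uM staurosporine.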
# [18] = Cellular Toxicity (caspase-3) Mesangial (AID 660);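 note: combined caspase 3 and 7 activity read by Caspase-Glo luminescence; cells exposed to compound for 16 h before the caspase read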
# Procedure, shortened: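 Seed cells derived from normal human renal glomeruli, incubate 5 h, add compounds across concentrations and incubate 16 h at 37 °C. Caspase 3/7 activation is then quantified by luciferase light, with AC50 derived by Hill modeling.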
# [19] = Cellular Toxicity (caspase-3) H-4-II-E (AID 663);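 note: cells exposed to compound for 16 hr before readout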
# Procedure, shortened: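 Caspase 3/7 activation measured by luminescent aminoluciferin substrate cleavage after 16 hr compound treatment of H-4-II-E cells in complete medium. Increase normalized between DMSO (basal) and 100 uM tamoxifen (100%); Hill-equation AC50 from concentration-response.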
# [20] = Cellular Toxicity (caspase-3) Hek293 (AID 664);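 note: cells exposed to compound for 16 h at 37 °C before readout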
# Procedure, shortened: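 qHTS, HEK293 (human embryonic kidney), 16 h cpd exposure in complete medium. Caspase-3/7 activation = luminescence increase; normalized to DMSO/100 uM tamoxifen; Hill-fit AC50.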
# [21] = activity change, negative = cytotoxicity: at 92.2 µM (top of the series)
# 3',5'-cyclic-AMP phosphodiesterase 4B (Homo sapiens), sequence (Q07343 whole entry, looked up): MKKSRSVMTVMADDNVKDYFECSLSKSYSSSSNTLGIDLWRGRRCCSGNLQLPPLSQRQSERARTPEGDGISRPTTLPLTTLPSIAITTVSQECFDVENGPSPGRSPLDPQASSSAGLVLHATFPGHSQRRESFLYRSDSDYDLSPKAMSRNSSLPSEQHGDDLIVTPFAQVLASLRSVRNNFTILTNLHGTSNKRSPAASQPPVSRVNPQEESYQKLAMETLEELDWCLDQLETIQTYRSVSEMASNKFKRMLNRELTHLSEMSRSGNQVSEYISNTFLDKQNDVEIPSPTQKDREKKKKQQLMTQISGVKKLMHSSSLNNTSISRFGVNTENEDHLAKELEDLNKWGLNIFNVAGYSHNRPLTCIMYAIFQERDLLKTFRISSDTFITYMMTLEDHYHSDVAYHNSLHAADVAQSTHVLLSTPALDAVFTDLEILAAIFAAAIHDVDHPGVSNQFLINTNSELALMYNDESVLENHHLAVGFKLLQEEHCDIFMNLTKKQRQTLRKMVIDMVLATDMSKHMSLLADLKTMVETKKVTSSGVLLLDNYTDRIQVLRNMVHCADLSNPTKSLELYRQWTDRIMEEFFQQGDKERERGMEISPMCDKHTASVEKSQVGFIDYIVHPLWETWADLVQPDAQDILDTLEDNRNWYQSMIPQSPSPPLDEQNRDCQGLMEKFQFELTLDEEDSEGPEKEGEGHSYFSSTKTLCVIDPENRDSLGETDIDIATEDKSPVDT
# Glucocorticoid receptor (Homo sapiens), sequence (P04150 whole entry, looked up, the tested form may be a part): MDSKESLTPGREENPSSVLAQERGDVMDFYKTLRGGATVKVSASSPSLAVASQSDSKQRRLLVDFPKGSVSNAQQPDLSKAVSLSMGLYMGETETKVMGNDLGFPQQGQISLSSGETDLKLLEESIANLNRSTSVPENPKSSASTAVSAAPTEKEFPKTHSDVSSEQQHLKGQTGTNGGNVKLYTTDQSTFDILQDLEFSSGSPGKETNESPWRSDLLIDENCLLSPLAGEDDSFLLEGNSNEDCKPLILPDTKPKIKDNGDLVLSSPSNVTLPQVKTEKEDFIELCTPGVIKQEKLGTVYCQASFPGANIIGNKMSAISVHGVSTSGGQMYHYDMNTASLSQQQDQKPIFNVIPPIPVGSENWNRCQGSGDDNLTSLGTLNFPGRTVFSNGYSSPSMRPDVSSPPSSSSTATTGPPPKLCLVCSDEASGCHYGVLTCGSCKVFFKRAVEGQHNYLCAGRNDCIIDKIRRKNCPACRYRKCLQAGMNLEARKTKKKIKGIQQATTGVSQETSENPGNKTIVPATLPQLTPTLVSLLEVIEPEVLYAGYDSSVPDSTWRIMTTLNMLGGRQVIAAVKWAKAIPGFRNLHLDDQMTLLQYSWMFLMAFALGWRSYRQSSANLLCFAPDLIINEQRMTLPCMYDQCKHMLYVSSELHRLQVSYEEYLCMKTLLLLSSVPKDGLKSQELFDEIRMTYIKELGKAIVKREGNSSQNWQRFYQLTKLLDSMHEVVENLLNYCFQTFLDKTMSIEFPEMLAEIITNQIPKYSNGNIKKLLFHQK
smiles,measurement,setting,value
Nc1ccc(CCN2CCN(c3cccc(C(F)(F)F)c3)CC2)cc1,"activity, negative = inhibition",[1],-17.7%
same,Potency,[2],> 46 µM
same,Potency,[3],> 46 µM
same,outcome,[4],inactive
same,Potency,[5],inactive
Cc1c2ccncc2c(C)c2c1[nH]c1ccccc12,"activity, negative = inhibition",[1],128% [activator] [at 17.2 µM] (active) and 142% [activator] [at 17.2 µM] (active)
same,Potency,[2],> 46 µM and > 20.6 µM
same,Potency,[3],> 46 µM and > 20.6 µM
same,outcome,[4],inactive
same,Potency,[5],inactive
C[C@@H]1O[C@H](C[N+](C)(C)C)CS1,"activity, negative = inhibition",[1],19.2%
same,Potency,[2],> 46 µM
same,Potency,[3],> 46 µM
same,outcome,[4],inactive
same,Potency,[5],1.26 µM (active)
NCCc1c[nH]c2ccc(C(N)=O)cc12,"activity, negative = inhibition",[1],4.94%
same,Potency,[2],> 46 µM
same,Potency,[3],> 46 µM
same,outcome,[4],inactive
same,Potency,[5],inactive
CCCCCCC(C)(C)c1ccc([C@@H]2C[C@H](O)CC[C@H]2CCCO)c(O)c1,"activity, negative = inhibition",[1],-25.8%
same,Potency,[2],> 46 µM
same,Potency,[3],> 46 µM
same,outcome,[4],inactive
same,Potency,[5],inactive
CCCn1c(C)c(C(=O)c2ccc3ccccc3c2)c2ccccc21,"activity, negative = inhibition",[1],-13.9%
same,Potency,[2],> 46 µM
same,Potency,[3],> 46 µM
same,outcome,[4],inactive
same,Potency,[5],inactive
CC(C)(C)c1cc(O)ccc1O,"activity, negative = inhibition",[1],-2.67% [at 7.69 µM]
same,Potency,[2],> 46 µM
same,Potency,[3],> 9.22 µM
same,outcome,[4],inactive
same,Potency,[6],inactive
same,"activity change, negative = cytotoxicity",[7]; [21],-106% (active)
same,"activity change, negative = cytotoxicity",[7]; at 92.2 µM (top of the series),-22.3%
same,Potency,[8],inactive
same,Potency,[9],inactive
same,Potency,[10],10 µM (active) and 12.6 µM (active)
same,Potency,[11],inactive
same,Potency,[5],inactive
same,outcome,[12],inactive
same,Potency,[13],inactive
same,outcome,[14],inactive
same,outcome,[15],inactive
same,Potency,[16],inactive
same,Potency,[17],inactive
same,outcome,[18],inactive
same,outcome,[19],inactive
same,outcome,[20],inactive
c1ccc2c(N3CCNCC3)cccc2c1,"activity, negative = inhibition",[1],-46.5%
same,Potency,[2],> 46 µM
same,Potency,[3],> 46 µM
same,outcome,[4],inactive
same,Potency,[5],inactive
Cc1[nH]c2ccc(O)cc2c1CCN,"activity, negative = inhibition",[1],6.41%
same,Potency,[2],> 46 µM
same,Potency,[3],> 46 µM
same,outcome,[4],inactive
same,Potency,[5],inactive
CCCN1CCc2cc(O)cc3c2[C@H]1Cc1ccc(O)c(O)c1-3,"activity, negative = inhibition",[1],39.4%
same,Potency,[2],> 46 µM
same,Potency,[3],> 46 µM
same,outcome,[4],inactive
same,Potency,[5],inactive
C[C@@H]1[C@@H]2Cc3ccc(O)cc3[C@@]1(C)CCN2CC1CC1,"activity, negative = inhibition",[1],-18.1%
same,Potency,[2],> 46 µM
same,Potency,[3],> 46 µM
same,outcome,[4],inactive
same,Potency,[5],inactive
NNC(N)=O,"activity, negative = inhibition",[1],1.85%
same,Potency,[2],> 46 µM
same,Potency,[3],> 46 µM
same,outcome,[4],inactive
same,Potency,[6],inactive
same,Potency,[7]; [21],inactive
same,Potency,[8],inactive
same,Potency,[9],inactive
same,Potency,[10],inactive
same,Potency,[11],inactive
same,Potency,[5],inactive
same,outcome,[12],inactive
same,Potency,[13],inactive
same,outcome,[14],inactive
same,outcome,[15],inactive
same,Potency,[16],inactive
same,Potency,[17],inactive
same,outcome,[18],inactive
same,outcome,[19],inactive
same,outcome,[20],inactive
